Hits are enriched below; roughly 9% of the tested compounds scored in any of these assays.
IMPase Li cell: IMPase inhibition in cells with lithium potentiation. CHO-M1 cells, IP1 TR-FRET (IP-One), carbachol + lithium. actives 0.35% (n = 210,000). Potency, µM (top dose mostly 59.4 µM), without a hit: top-dose activity, negative = IMPase inhibition, most hits filed as inhibitors;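 further: IP1 builds up when IMPase is blocked and the TR-FRET signal falls; plate controls were basal vehicle for no effect and high inhibitor control for full effect; nearly all actives have a fitted effect of over 50% in size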
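Readout is a homogeneous TR-FRET IP1 immunoassay (Ex 320, Em 665 and 620), where raised cytosolic IP1 lowers signal. Cells were CHO-M1 treated 30 min at 37C with test compounds plus a little lithium; AC50 values came from Hill-equation fitting.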
ALDH1A1 block: ALDH1A1 (human) enzyme inhibition; P00352; Purified ALDH1A1, NADH fluorescence, propionaldehyde substrate; Potency, µM (top dose mostly 75.3 µM), for inactives: top-dose activity, negative = inhibition, most hits filed as inhibitors; actives 7.3% (n = 220,000); AID 1030; active means well fitted inhibition curve with a large enough effect, not every such curve was filed as active; inconclusive means small, poorly fitted or top-dose-only effect, or another doubt; inactive means no such curve, though single readings can be large or run the other way;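 further: plate controls were no enzyme wells and a reference inhibitor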
Target sequence (P00352 whole entry, looked up): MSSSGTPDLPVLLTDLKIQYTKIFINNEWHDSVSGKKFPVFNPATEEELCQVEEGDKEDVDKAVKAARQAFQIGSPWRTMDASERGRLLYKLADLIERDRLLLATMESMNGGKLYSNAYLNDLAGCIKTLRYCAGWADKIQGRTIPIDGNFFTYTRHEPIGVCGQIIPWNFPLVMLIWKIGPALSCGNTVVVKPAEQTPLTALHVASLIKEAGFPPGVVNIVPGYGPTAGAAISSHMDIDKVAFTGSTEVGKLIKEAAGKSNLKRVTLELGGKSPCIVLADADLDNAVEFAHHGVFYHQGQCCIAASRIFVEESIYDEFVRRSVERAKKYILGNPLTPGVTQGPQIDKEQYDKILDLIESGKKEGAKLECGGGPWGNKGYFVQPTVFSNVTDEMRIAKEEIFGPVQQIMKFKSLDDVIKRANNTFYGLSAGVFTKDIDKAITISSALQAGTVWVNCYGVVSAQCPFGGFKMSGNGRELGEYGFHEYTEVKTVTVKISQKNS
LMNA splice mod: LMNA splicing modulation. HeLa LMNA splicing GFP/RFP minigene ratio, 48 h. AID 1487. Potency, µM (titrated, usually from 46.1 µM), for inactives: at the highest dose ratio change, negative = inhibition, usual class: inhibitors. actives 0.01% (n = 200,000); active means well fitted inhibition curve with a large enough effect in the signal ratio, with a control signal flat, not every such curve was filed as active; inconclusive means small, poorly fitted or top-dose-only effect, or effect the other way, or a change in a side signal; the % refers to the signal ratio
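Read-out is the ratio of GFP to DsRed2 object intensity, acquired by 488 nm laser-scanning cytometry on HeLa lamin A-EGFP minigene reporter cells. Compound incubation 48 hrs at 37 °C in Opti-MEM with 2% FBS; DMSO 0.5% final.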
Luc counter: counter-screen: inhibitors of Kinase-Glo firefly luciferase | Q27757 | Kinase-Glo luciferase, ATP luminescence, 8 min | Potency, µM (titrated, usually from 38.3 µM), for inactives: at the top dose activity change, negative = inhibition, hits mostly inhibitors | actives 0.28% (n = 200,000); further: nearly all actives have a fitted effect of over 60% in size
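Light output from Kinase-Glo luciferase with luciferin and 10 uM ATP in 50 mM imidazole pH 7.2, KCl, MgCl2, Tween 20, BSA; compound pin-delivered, 8-min ambient incubation, then luminescence read.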
HPGD inh: blocks human HPGD enzyme activity. P15428. actives 4.3% (n = 150,000). purified HPGD, NADH fluorescence kinetic, PGE2 substrate. Potency, µM, without a hit: at the highest dose activity change, negative = inhibition, usual class: inhibitors; active means well fitted inhibition curve with a large enough effect, not every such curve was filed as active; inconclusive means small, poorly fitted or top-dose-only effect, or another doubt; inactive means no such curve, though single readings can be large or run the other way
Target sequence (P15428 whole entry, looked up): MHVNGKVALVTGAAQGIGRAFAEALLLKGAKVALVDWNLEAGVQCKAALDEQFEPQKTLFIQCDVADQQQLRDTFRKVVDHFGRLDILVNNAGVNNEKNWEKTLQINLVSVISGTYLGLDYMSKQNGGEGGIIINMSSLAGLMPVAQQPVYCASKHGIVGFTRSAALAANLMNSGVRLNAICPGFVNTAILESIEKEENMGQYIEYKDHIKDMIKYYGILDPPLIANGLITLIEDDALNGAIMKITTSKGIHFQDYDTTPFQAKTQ
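NADH formation kinetics: reaction with 30 uM PGE2 and 1 mM NAD+ (final), 20 nM enzyme, Tris-HCl pH 8 with Tween 20, after 15 min compound preincubation at room temperature. Fluorescence change, last versus first of five reads.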
Active calls of the source: *; ? = inconclusive; · = no result shown; [ ] = another dose, or the depositor's remark. Unless noted, the call rests on the fitted dose curve; in most records, active means well fitted curve in the direction sought with a large enough effect; inconclusive means small, poorly fitted or top-dose-only effect, or another doubt; inactive means no such curve, though single readings can be large; an effect the other way counts as inactive or inconclusive. Unless noted, on the % scale 0 is the no-effect control and ±100 the full control effect; potency means the concentration at half of the fitted maximal effect.

SMILES | IMPase Li cell | ALDH1A1 block | LMNA splice mod | Luc counter | HPGD inh
CCOC(=O)N1CCC2(CC1)C(C#N)=C(N)Oc1c2c(C)nn1-c1cccc(Cl)c1 | 30%[38.3 µM] | 13µM* | -17% | 3% | -11%
O=C(NCCCN1CCOCC1)c1cccnc1SCc1ccccc1Cl | 6% | -3% | · | -1% | ·
Cc1nc2nc(-c3cccnc3)[nH]n2c(=O)c1C | 9%[38.3 µM] | 18µM* | -1% | -9% | -3%
Cc1nc(CSc2nsc(/C=C/N(C)C)c2C#N)cs1 | -6% | 6.3µM* | 15%[46 µM] | -2% | ·
CCCCN1C(=O)C(NC(=O)CC(C)C)(C(F)(F)F)C2=C1CC(C)(C)CC2=O (centres undefined) | 4%[38.3 µM] | 30% | 5% | 0% | 1%
COc1ccc2cc(C#N)c(SCC(=O)NNC(=O)Cc3ccccc3)nc2c1 | ? | ? | ? | -1% | ?
CC1CC(C)CN(C(=O)c2cc3c(s2)CCC3)C1 (centres undefined) | 28%[38.3 µM] | ? | 12% | 0% | 13µM*
COC(=O)c1sc(N)c(C(=O)OC)c1COC(=O)c1c(C)noc1C | 0%[38.3 µM] | -11% | ? | 8% | 18µM*
CCC1CCCCN1C(=O)Nc1cc(Cl)ccc1OC (centres undefined) | -5% | 0% | · | -2% | ·
CCn1c(SCC(=O)Nc2ccc3c(c2)oc2ccccc23)nnc1-c1ccc(N)cc1 | 24%[38.3 µM] | 25µM* | ? | 16% | ?
COc1ccc2c(c1)O[C@@H](c1ccc3c(c1)OCO3)[C@H](OC(=O)N[C@H]1CCCc3ccccc31)C2=O | 13% | -13% | · | 5% | 4%
COc1cc(O)oc1C=Nc1ccc(Oc2ccccc2)cc1 | 15%[38.3 µM] | ? | 2% | -4% | -27%
CC(C)CN(CC(C)C)c1ccc(/C=N/n2cnnc2)cc1[N+](=O)[O-] | 20% | ? | 8%[46 µM] | -1% | ·
O=C(Nc1cc(C(=O)N2CCCC2)ccc1N1CCCC1)c1ccccc1F | 10%[38.3 µM] | ? | -2% | 0% | ?
COc1ccc(Br)c(OC)c1C(=O)NC(=O)Nc1nc(C)cc(C)n1 | · | -3% | · | · | ·
CN(C)S(=O)(=O)c1ccc2c(c1)nc(CCC(=O)Nc1ccc3c(c1)OCO3)n2C | -1% | 5µM* | ? | -8% | -16%
COc1ccc(NC(=O)CSc2nnc(-c3ccccc3C)n2N)cc1 | -11%[38.3 µM] | 13µM* | ? | -6% | ?
Cc1ccc2nc(SCC(=O)NCc3ccco3)c(C#N)cc2c1 | ? | -8% | 14% | -3% | 7.9µM*
Cc1nc2cncnc2n(C2CC2)c1=O | 9% | ? | -2% | · | ·
COc1ccc(C(=O)NCCN2CCOCC2)c(OC)c1 | -1% | 6% | ? | -2% | ·
CCN1C(=O)C(CC(=O)Nc2ccc(Br)cc2)N(CCCc2ccccc2)C1=S (centres undefined) | 29%[38.3 µM] | 13µM* | ? | 0% | -5%
NC(=O)C1(N2CCCCC2)CCN(C(=O)CSc2nc3ccccc3s2)CC1 | 25%[38.3 µM] | 25µM* | -3% | 0% | -24%
COc1ccc(-n2c(C)cc(/C=C3/SC(=S)N(C)C3=O)c2C)cc1 | 5% | 1µM* | -13% | -2% | -10%
Cc1nc2sc3c(c2c(=O)o1)CCC3 | 22%[38.3 µM] | 25µM* | 12% | -4% | 20µM*
O=C(CSc1ncnc2c1oc1ccccc12)c1cccs1 | 13µM* | 10% | 12% | -2% | -26%
SMILES | IMPase Li cell | ALDH1A1 block | LMNA splice mod | Luc counter | HPGD inh
COCCN1C(=O)C(=O)/C(=C(/O)c2ccc(C)cc2)C1c1ccccn1 (centres undefined) | 5% | -4% | ? | -2% | ·
O=C(NN1C(=O)c2ccccc2C1=O)c1ccccc1[N+](=O)[O-] | -1% | -2% | 4%[46 µM] | 1% | ·
Cc1c2c(nc3ccccc13)CC(C)(C)CC2=O | 1% | 14µM* | -10%[46 µM] | 9% | ·
CC1(C)Cc2nc3oc4c(=S)nc[nH]c4c3cc2CO1 | ? | 3.2µM* | -12% | -7% | 28µM*
CCN(C(=O)CCS(=O)(=O)c1ccc(Br)cc1)c1ccc2c(c1)OCO2 | 40%[38.3 µM] | 16µM* | -4% | 2% | -10%
CCOC(=O)C1=C(C)NC(=S)NC1c1cccc(O)c1 (centres undefined) | 14% | 1.1µM* | · | -8% | ?
COc1ccc(Cn2ccnc2CO)cc1[N+](=O)[O-] | 13% | 6.3µM* | · | -2% | ·
Cc1ccc(/C=C2\C(=O)ON=C2c2ccccc2)o1 | -3% | ? | ? | 0% | ·
CC1=C(c2ccc(C)cc2)S(=O)(=O)N(Cc2ccc(C(=O)NCc3ccccc3F)cc2)C1=O | · | · | 10%[46 µM] | · | ·
CCC(Sc1ccccn1)C(=O)Nc1cccc([N+](=O)[O-])c1 (centres undefined) | 4% | -6% | · | · | ·
COc1ccc(CCNC(=O)CN2CCC(C)CC2)cc1OC | 13%[38.3 µM] | 11µM* | 10% | -3% | -14%
O=C(NC1CCS(=O)(=O)C1)c1ccc(S(=O)(=O)N2CCCCC2)cc1 (centres undefined) | 7% | 25µM* | · | 1% | ·
O=C(NCC(c1cccnc1)N1CCOCC1)C(=O)Nc1cccc(Cl)c1 (centres undefined) | · | · | 12%[46 µM] | · | ·
Cc1o[nH]c(=O)c1CCC(N)C(=O)O (centres undefined) | -8% | 9% | · | · | ·
CCn1c(CNC(=O)COc2ccc(C(C)C)cc2)nnc1SCC(=O)Nc1ccc(F)cc1 | 66%[38.3 µM] | 28µM* | -4% | 0% | -12%
CS(=O)(=O)N(CC(=O)NCc1ccccn1)Cc1ccc(Cl)cc1 | 1% | 7.9µM* | 1% | 0% | -1%
CCCC(C)c1nnc(NC(=O)CS(=O)(=O)Cc2ccccc2)s1 (centres undefined) | 17%[38.3 µM] | 25µM* | -3% | -3% | 13µM*
CCCCN(CC)C(=O)CN1C(=O)c2ccccc2C1=O | 32%[38.3 µM] | -7% | 12% | -3% | -1%
COc1cccc(-c2noc(CCC(=O)NCC3CCCO3)n2)c1 (centres undefined) | 12% | 5% | · | 3% | ·
Cc1ccc(NS(=O)(=O)c2cc([N+](=O)[O-])ccc2NNC(=S)Nc2cc(C)ccc2C)c(C)c1 | 10% | 2.8µM* | ? | -15% | 7.9µM*
O=C(COc1ccc(Cl)cc1Cl)N1CCCN(C(=O)COc2ccc(Cl)cc2Cl)CC1 | 29%[38.3 µM] | 8% | 2% | -3% | 0%
Cc1cccc(OCCNc2cc(N3CCN(C)CC3)ccc2[N+](=O)[O-])c1 | 8% | -9% | -14% | 1% | -23%
Cc1cc(OCCCn2ccnc2)cc(C(C)C)c1 | 16% | -13% | 28%[46 µM] | 0% | ·
O=C(c1cccs1)n1nc(-c2cccnc2)nc1NCc1ccco1 | 10% | 2% | -15%[46 µM] | 2% | ·
O=S(=O)(/N=C(\Sc1ccc(Cl)cc1)c1ccccc1)c1ccccc1 | 8%[38.3 µM] | -19% | 16% | -8% | 20µM*
